Reference: PubChem BioAssay (EPA / NIEHS)
Active and inactive are the calls of the source. Rule for the calls: active = hit-call score of the fitted dose curve at least 0.9, where 1 is the maximum; inactive = score below 0.9.

Experiments:
Conditions in all cases: mRNA level, 48 h; actives raise or lower the signal
[1] = read-out: Insulin-like growth factor-binding protein 1 (IGFBP1), IGFBP1 (gene 3484); test: LTEA_HepaRG_IGFBP1: Life Technologies and Expression Analysis (LTEA) Assay for Insulin-like growth factor-binding protein 1 (IGFBP1) using HepaRG (AID 2283508)
Summary of the method: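 HepaRG, 48 h, 8 conc. (max 100 uM, half-log), duplicates, 0.5% DMSO. Readout: TaqMan qRT-PCR, ACTB/GAPDH/POLR2A normalisation. Fit: bidirectional vs DMSO.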

[2] = read-out: Interleukin 6 (IL6), IL6 (gene 3569); test: LTEA_HepaRG_IL6: Life Technologies and Expression Analysis (LTEA) Assay for Interleukin 6 (IL6) using HepaRG (AID 2283509)
Summary of the method: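 Changes in IL6 mRNA, up or down relative to 0.5% DMSO controls, were derived from concentration-response curves in human HepaRG cells treated for 48 h at up to 100 uM, with ACTB, GAPDH and POLR2A as normalizers.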

[3] = read-out: Interleukin 6 Receptor (IL6R), IL6R (gene 3570); test: LTEA_HepaRG_IL6R: Life Technologies and Expression Analysis (LTEA) Assay for Interleukin 6 Receptor (IL6R) using HepaRG (AID 2283510)
Summary of the method: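 Cells were thawed, plated and cultured 48 h, then medium was changed to serum-free induction medium. Chemicals were added in duplicate (100 uM top, half-log steps, 0.5% DMSO) for 48 h. Lysates were analyzed by qRT-PCR for IL6R expression.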

[4] = read-out: Potassium channel subfamily K member 1 (KCNK1), KCNK1 (gene 3775); test: LTEA_HepaRG_KCNK1: Life Technologies and Expression Analysis (LTEA) Assay for Potassium channel subfamily K member 1 (KCNK1) using HepaRG (AID 2283511)
Summary of the method: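 Human HepaRG cultures receive test chemicals for 48 h in 0.5% DMSO, top concentration 100 uM with half-log dilutions. Induction or suppression of KCNK1 mRNA relative to DMSO is derived by bidirectional fitting of qRT-PCR data.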

[5] = read-out: Keratin 19 (KRT19), KRT19 (gene 3880); test: LTEA_HepaRG_KRT19: Life Technologies and Expression Analysis (LTEA) Assay for Keratin 19 (KRT19) using HepaRG (AID 2283512)
Summary of the method: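 Readout is qRT-PCR of KRT19 mRNA, normalized to ACTB, GAPDH and POLR2A, from HepaRG cells treated 48 h with eight-point half-log dilutions topping at 100 uM. Activity in either direction is scored relative to 0.5% DMSO vehicle.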

[6] = read-out: JUN Transcription Factor, JUN (gene 3725); test: LTEA_HepaRG_JUN: Life Technologies and Expression Analysis (LTEA) Assay for JUN Transcription Factor using HepaRG (AID 2283513)
Summary of the method: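 Read-out is JUN transcript level by TaqMan qRT-PCR, normalized to ACTB, GAPDH and POLR2A, after 48 h chemical treatment of HepaRG cells. Concentration-response spanned eight half-log points up to 100 uM in 0.5% DMSO.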

[7] = read-out: Lipase C (LIPC), LIPC (gene 3990); test: LTEA_HepaRG_LIPC: Life Technologies and Expression Analysis (LTEA) Assay for Lipase C (LIPC) using HepaRG (AID 2283514)
Summary of the method: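 In this multiplexed gene-expression screen, human HepaRG cultures received test chemicals for 48 h across eight concentrations with 100 uM highest, in duplicate. Values reflect LIPC mRNA induction or suppression versus DMSO vehicle, from normalized qRT-PCR.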

[8] = read-out: Lipoprotein lipase (LPL), LPL (gene 4023); test: LTEA_HepaRG_LPL: Life Technologies and Expression Analysis (LTEA) Assay for Lipoprotein lipase (LPL) using HepaRG (AID 2283515)
Summary of the method: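 Concentration-response testing used half-log steps from 100 uM in 0.5% DMSO on human HepaRG cells, 48 h, duplicate wells. Phenobarbital 1 mM served as induction control; LPL mRNA was normalized to ACTB, GAPDH, POLR2A.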

[9] = read-out: matrix metalloproteinase-10 (MMP10), MMP10 (gene 4319); test: LTEA_HepaRG_MMP10: Life Technologies and Expression Analysis (LTEA) Assay for matrix metalloproteinase-10 (MMP10) using HepaRG (AID 2283517)
Summary of the method: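 In differentiated HepaRG cultures kept in 0.5% DMSO, test chemicals act for 48 h over an eight-point range with a top dose of 100 uM. Expression is then quantified by TaqMan RT-PCR against ACTB, GAPDH and POLR2A.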

Compound	outcome [1]	outcome [2]	outcome [3]	outcome [4]	outcome [5]	outcome [6]	outcome [7]	outcome [8]	outcome [9]	AC50 [5]	AC50 [8]	AC50 [1]
OCC1CO1 (configuration not stated)	inactive	inactive	inactive	inactive	inactive	inactive	inactive	inactive	inactive			
Cc1cccc(N)c1	inactive	inactive	inactive	inactive	inactive	inactive	inactive	inactive	inactive			
CCNc1nc(Cl)nc(NC(C)(C)C)n1	inactive	inactive	inactive	inactive		inactive	inactive	inactive	inactive	10.7 µM (active)		
CC(Cl)(Cl)C(=O)O	inactive	inactive	inactive	inactive	inactive	inactive	inactive	inactive	inactive			
O=C(O)C1C(C(=O)O)C2(Cl)C(Cl)=C(Cl)C1(Cl)C2(Cl)Cl (configuration not stated)	inactive	inactive	inactive	inactive	inactive	inactive	inactive	inactive	inactive			
CCOC(=O)c1ccccc1C(=O)OCC	inactive	inactive	inactive	inactive	inactive	inactive	inactive	inactive	inactive			
c1ccc2c(c1)Nc1ccccc1S2	inactive	inactive	inactive	inactive		inactive	inactive		inactive	41.5 µM (active)	65 µM (active)	
Cc1ccc(O)cc1C	inactive	inactive	inactive	inactive	inactive	inactive	inactive	inactive	inactive			
COCCOCCO	inactive	inactive	inactive	inactive	inactive	inactive	inactive	inactive	inactive			
CCOS(=O)(=O)OCC	inactive	inactive	inactive	inactive	inactive	inactive	inactive	inactive	inactive			
CC(C)(C)c1ccc(O)cc1	inactive	inactive	inactive	inactive	inactive	inactive	inactive	inactive	inactive			
O=P1(N(CCCl)CCCl)NCCCO1 (configuration not stated)	inactive	inactive	inactive	inactive	inactive	inactive	inactive	inactive	inactive			
CCCCCCCc1ccc(O)cc1	inactive	inactive	inactive	inactive	inactive	inactive	inactive	inactive	inactive			
CC(C)(C)OOC(C)(C)C	inactive	inactive	inactive	inactive	inactive	inactive	inactive	inactive	inactive			
Nc1ccc(Cl)cc1	inactive	inactive	inactive	inactive	inactive	inactive	inactive	inactive	inactive			
Nc1ccc2ccccc2c1	inactive	inactive	inactive	inactive		inactive	inactive	inactive	inactive	5.98 µM (active)		
CCCN(CCC)c1c([N+](=O)[O-])cc(C(C)C)cc1[N+](=O)[O-]	inactive	inactive	inactive	inactive	inactive	inactive	inactive		inactive		12.5 µM (active)	
CCN(CC)c1ccccc1	inactive	inactive	inactive	inactive	inactive	inactive	inactive	inactive	inactive			
c1cc2c3c(cccc3c1)CC2	inactive	inactive	inactive	inactive	inactive	inactive	inactive	inactive	inactive			
CCC(C)(C)c1ccc(O)cc1	inactive	inactive	inactive	inactive	inactive	inactive	inactive	inactive	inactive			
CCOP(=S)(Oc1ccc([N+](=O)[O-])cc1)c1ccccc1 (configuration not stated)		inactive	inactive	inactive		inactive	inactive	inactive	inactive	15.9 µM (active)		5.97 µM (active)
CSC(C)(C)C=NO	inactive	inactive		inactive	inactive	inactive	inactive	inactive	inactive			
